Laboratory results: PubChem BioAssay (NCI)
Compounds without any hit were thinned out: in the full panel of roughly 79,000, 15% have a hit. No stated cut-off is given here; in the data, active means growth inhibition above about 70%; inactive means the rest.

Key:
[1] = NCI Yeast Anticancer Drug Screen. Data for the rad50 strain (AID 155);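 further: 0% = growth of vehicle-only cultures of the same strain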; settings: S. cerevisiae rad50 strain growth inhibition; at 50.0 µM; active compounds read high
Summary of the method: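 Readout: growth inhibition relative to vehicle-treated cultures. Compound exposure was carried out in a genetically defined yeast strain deficient in DNA damage repair.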

[2] = NCI Yeast Anticancer Drug Screen. Data for the mec2-1 strain (AID 157); settings: S. cerevisiae mec2-1 strain, at 50.0 µM, active compounds read high
Summary of the method: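 Vehicle-treated cultures served as reference for growth inhibition of compound-exposed mec2-1 yeast.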

[3] = NCI Yeast Anticancer Drug Screen. Data for the sgs1 mgt1 strain (AID 161);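 further: 0% = growth of cultures given vehicle only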; settings: S. cerevisiae sgs1 mgt1 strain, at 50.0 µM, active compounds read high
Summary of the method: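 Inhibition of yeast growth, normalised to vehicle-treated controls, is reported for a strain bearing genetic alterations in DNA damage repair.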

[4] = NCI Yeast Anticancer Drug Screen. Data for the cln2 rad14 strain (AID 165);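 further: 0% = growth equal to vehicle treated cultures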; settings: S. cerevisiae cln2 rad14 strain, at 50.0 µM, active compounds read high
Summary of the method: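 Each compound was tested on cln2 rad14 yeast. Inhibition of growth was calculated against vehicle-exposed controls.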

[5] = NCI Yeast Anticancer Drug Screen. Data for the bub3 strain (AID 167); settings: S. cerevisiae bub3 mutant strain, at 50.0 µM, active compounds read high
Summary of the method: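 Readout: yeast growth inhibition, expressed relative to vehicle-only wells. The test organism is a mutant strain from a panel with lesions in DNA repair or checkpoint genes.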

[6] = NCI Yeast Anticancer Drug Screen. Data for the mlh1 rad18 strain (AID 175); settings: S. cerevisiae mlh1 rad18 strain growth inhibition; at 50.0 µM; active compounds read high
Summary of the method: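 Vehicle-treated cultures served as the reference for growth inhibition in a yeast strain carrying DNA damage repair alterations exposed to each compound.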

Measured: growth inhibition

CC(=O)CCCC(=O)O
inactive: [1] 10.5% | [2] 1.25% | [3] -24.5% | [4] -11.9% | [5] 0.45% | [6] 10.2%

N#CN=C(N)NC(=O)/C=C/C=C/c1ccc(Cl)cc1
inactive: [1] 5.8% | [2] 16.8% | [3] 0.8% | [4] 9.8% | [5] 38% | [6] 24.8%

CCOC(=O)c1[nH]n(-c2ccccc2)c(=O)c1/C=N/C(=S)Nc1ccccc1
inactive: [1] -22.3% | [2] -10.6% | [3] -16.6% | [4] -11.8% | [5] -21.3% | [6] -7.85%

Cc1ccc2nc(N/N=C/c3sccc3C)cc(C)c2c1
inactive: [1] -24.3% | [2] -19.9% | [3] -20.9% | [4] -3.25% | [5] -30.1% | [6] -21.4%

COC(=O)CC12CCCC(C)(CC(=O)N1)C2 (stereo unspecified)
inactive: [1] 16.4% | [2] 1.25% | [3] 12.5% | [4] 15.8% | [5] -4% | [6] -0.5%

Cc1cc(C(c2ccccc2)c2cc(C)cc(C(C)(C)CC(C)(C)C)c2O)c(O)c(C(C)(C)CC(C)(C)C)c1
inactive: [1] 3.9% | [2] 5% | [3] -10% | [4] 20.8% | [5] 5.2% | [6] 8%

CCc1onc(-c2noc(CC)c2C)c1C
inactive: [1] -5.35% | [2] 6.5% | [3] 0.25% | [4] -9.35% | [5] -1.5% | [6] 12.3%

c1ccc2c(c1)CCc1cc3cc4c(nc3nc1-2)-c1ccccc1CC4
inactive: [1] -14.4% | [2] -15.8% | [3] -14.1% | [4] -9.4% | [5] -1.75% | [6] -15.2%

CCCCNC(=O)CSc1cc(Cl)c(Cl)cc1Cl
inactive: [1] 15.2% | [2] 9.1% | [3] 16.6% | [4] 19.1% | [5] 25.6% | [6] 13.2%

O=C1OC2=C(CCCC2)C(N2CCCCC2)C12SCCCS2 (stereo unspecified)
inactive: [1] 3.65% | [2] 14.4% | [3] -6.75% | [4] 11.4% | [5] 5% | [6] 2.55%

CC1OC(CC(=O)O)CC2=C1C(=O)c1c(O)cccc1C2=O (stereo unspecified)
inactive: [1] -6.3% | [2] -8.3% | [3] 17.2% | [4] 0.6% | [5] -14.2% | [6] 10.2%

O.O.[Cl][Pt+2][Cl].[NH-]CC1(C[NH-])CCCCC1
inactive: [1] 10.4% | [2] 5.7% | [3] 11.8% | [4] 18.5% | [5] 8.75% | [6] -30.1%

S=C1CSc2c(cnc3ccccc23)N1
inactive: [1] -4.05% | [2] -6% | [3] 7% | [4] 18.8% | [5] 18.2% | [6] 6.95%

O=C1CC2C(O)OC(O)C(C1)N2C(=O)OCC(Cl)(Cl)Cl (stereo unspecified)
inactive: [1] 10.8% | [2] -15.9% | [3] -8.55% | [4] 12.6% | [5] -17.4% | [6] -6.6%

CCN(CC)CN1C(=O)C(=O)c2ccccc21
inactive: [1] 6.8% | [2] -25.4% | [3] 2.6% | [4] 24.4% | [5] 12.8% | [6] 10.3%

CCCCCC(N)=O
inactive: [1] 16.6% | [2] -7.05% | [3] 4.25% | [4] 15.2% | [5] 14.8% | [6] 31.8%

COC(=O)C(Cc1c[nH]c2ccccc12)NP(=O)(O)OCC1OC(n2cc(F)c(=O)[nH]c2=O)CC1O (stereo unspecified)
inactive: [1] -31.4% | [2] -17.1% | [3] -38.5% | [4] -9.2% | [5] -24.7% | [6] -16.1%

CCCCCCCCCCCCCCCC/C(=C\c1ccc2ccccc2c1)[N+](=O)[O-]
inactive: [1] -29.2% | [2] -10.7% | [3] -24.6% | [4] -38.3% | [5] -1.75% | [6] -10%

O=C(Cl)c1ccc2ccccc2c1
inactive: [1] 45.8% | [2] 8.3% | [3] 3% | [4] -43% | [5] -20.4% | [6] 29.4%

O=C1OC(=O)c2c(Br)c(Br)c(Br)c(Br)c21
inactive: [1] 5.9% | [2] 8.65% | [3] -16.4% | [4] -8.9% | [5] -10.9% | [6] 2.7%

CCOC(=O)Cn1/c(=N/N=C(\C)c2ccc([N+](=O)[O-])o2)sc2cc(Cl)ccc21
inactive: [1] -5.75% | [2] 9.05% | [3] 4.8% | [4] 14.3% | [5] -4.15% | [6] 3.35%
